# A number with no mark means an inactive call. Calls of active or inactive are those of the source. Rule as the data show it: active = inhibition above about 30%; inactive = the rest.
# Test system: transactivating tegument protein VP16 (Human herpesvirus 1), Gal4-VP16 luciferase reporter
# Test: repression of VP16-driven luciferase reporter – cell-based, luminescence, high throughput, counter-screen for SRC3 inhibitor project (AID 588794)
# Conditions: mammalian cells, at 3.6 µM, stronger effect = higher value
row,SMILES,inhibition
1,CC(C)(CC(=O)O)CC(=O)Nc1cc(C(F)(F)F)cc(C(F)(F)F)c1,-7.34%
2,COC(=O)c1sc(NC(=O)c2cc(-c3ccccc3)nc3ccccc23)c(C#N)c1C,38.6% (active)
3,Cn1nc(C(F)(F)F)c(-c2ccc(Br)cc2)c1NC(=O)c1ccco1,-1.15%
4,Cc1nnsc1-c1onc(C)c1C(=O)Nc1cc(Cl)cc(Cl)c1,13.8%
5,Cc1cc(C=C2C(=O)c3ccccc3C2=O)c(C)n1-c1ccccc1,43.2% (active)
6,O=C(CNc1cccc([N+](=O)[O-])c1)N/N=C/c1ccc([N+](=O)[O-])o1,14.3%
7,Cc1ccc(S(=O)(=O)N(C)c2ccc(OCC(=O)OCc3c(C)noc3C)cc2)cc1,-6.86%
8,COc1ccc(S(=O)(=O)Nc2cc([N+](=O)[O-])ccc2OC)cc1,2.4%
9,COc1ccc(C(=O)NCC(=O)OCc2c(Cl)cccc2Cl)cc1OC,1.22%
10,COc1cccc(/C=N/NC(=O)c2ccc(=O)n(C)c2)c1O,9.91%
11,CN1C(=O)C2(C(C#N)=C(N)N(c3cc(Cl)cc(Cl)c3)C3=C2C(=O)CC(C)(C)C3)c2ccccc21 (stereo not given),25.6%
12,c1ccc(-n2nnnc2NCCCN2CCOCC2)cc1,-8.35%
13,O=C(Nc1nc(-c2ccc3c(c2)OCCO3)cs1)c1ccc(S(=O)(=O)N2CCCCC2)cc1,32.6% (active)
14,CC(=O)N1CCCc2cc(S(=O)(=O)N3CCCC(C(=O)NCc4ccc(Cl)cc4)C3)ccc21 (stereo not given),9.17%
15,CCN(CC)c1ccc(/C=N/NC(=O)c2cnccn2)c(O)c1,52.3% (active)
16,CCOC(=O)c1c(-c2ccccc2)nnn1-c1nc(OCC)nc(N2CCCCC2)n1,0.51%
17,CCCN1C(=O)c2ccccc2NC1c1ccc(Cl)c(Cl)c1 (stereo not given),22.1%
18,CCN(CC)S(=O)(=O)c1cccc(NC(=O)Nc2cccc(C(F)(F)F)c2)c1,18%
19,O=C(Cn1cnc([N+](=O)[O-])n1)N/N=C/c1cc(Cl)ccc1O,27.4%
20,O=C(NC1CCCC1)C(c1ccncc1)N(Cc1ccccc1)C(=O)Cc1cccs1 (stereo not given),-0.83%

row,SMILES,inhibition
1,C=CCn1c(SCC(=O)NC2CCCC2)nnc1-c1ccccn1,-2.97%
2,COc1ccc(Nc2nc(-c3ccccc3)nc3ccccc23)cc1S(=O)(=O)N1CCOCC1,1.3%
3,CCC1C(=O)NCCN1C(=O)c1ccc2nc(Cc3ccc(OC)cc3)oc2c1 (stereo not given),-0.9%
4,COc1ccc(N/N=C2/CCCCC2=O)cc1,21%
5,Cc1ccccc1NC(=O)C(=Cc1ccc(C(=O)O)cc1)C(=O)Nc1ccccc1C,43.2% (active)
6,CCCCCCC(=O)NNC(=O)CC(=O)Nc1ccccc1C(=O)O,-10.2%
7,COc1ccccc1OCC(=O)N/N=C/c1c(O)ccc2ccccc12,22.8%
8,C=CCSc1nsc(NC(=O)Nc2ccc(F)cc2)n1,-4.12%
9,O=C(NCCCn1ccnc1)C(=O)NCc1ccc(Cl)cc1,-1.8%
10,CCOC(=O)c1c(C)sc2c1N(C(=O)CCl)c1cc(Cl)ccc1S2,1.53%
11,Cn1c(=O)n(C)c2cc(NS(=O)(=O)c3ccc(C(C)(C)C)cc3)ccc21,14.9%
12,Cc1[nH]n(-c2ccccc2)c(=O)c1/C=N/Nc1nncc(-c2ccccc2)n1,67.5% (active)
13,COc1ccc(/C(C)=N/NC(=O)c2cccc(S(=O)(=O)N3CCCC3)c2)c(O)c1,63.5% (active)
14,Cc1noc(C)c1COC(=O)c1cc(F)c(F)cc1Cl,1.74%
15,S=c1[nH]nc(C2CCCCC2)n1/N=C/c1ccco1,-11.2%
16,CCOc1cc(N2CCOCC2)c(OCC)cc1NC(=O)c1cc(-c2ccco2)nc2ccccc12,8.51%
17,CCOc1ccc(S(=O)(=O)N2CCN(C(=O)COc3ccc(Br)cc3)CC2)cc1,14.7%
18,O=C(CN1C(=O)c2ccccc2S1(=O)=O)c1ccc(F)cc1,17.6%
19,O=C(CCc1ccccc1)N/N=C/c1cc(Br)ccc1O,17.2%
20,Oc1cccc2ccc(Nc3ccccn3)nc12,-8.03%

# Reference: PubChem BioAssay
